# Assay outcomes from PubChem.
# This is a sample that favours compounds with a hit; in the whole collection about 8.3% have one here.
# SW480 rerep – inducers of DNA re-replication in SW480 colon cancer cells | Potency, µM (doses to about 46.1 µM), inactives show at the top dose re-replication activation, hits mostly activators | actives 1.8% (n = 340,000) | AID 624297 | SW480 DNA re-replication, Hoechst DNA content imaging, 48 h; further: potency means the concentration at half of the fitted maximal effect; % of control where 0% means no effect; nearly all actives have a fitted effect of over 55% in size
#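 Cells (250 per well) received 23 nL compound or DMSO by pin tool and were kept 48 hr at 37 C, 5% CO2. Nuclei were then stained with Hoechst for 40 min and scanned for DNA content.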
# Giardia killer – Giardia lamblia killing; Giardia lamblia trophozoite viability; activity change, % at 7.66 µM, hits read low; actives 0.15% (n = 340,000); in the data active means activity change below about -80%; inconclusive means between about -30% and that limit;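 further: parasites exposed to compound for two days anaerobically before the ATP read; on the % scale 0 is the no-effect control and ±100 the full control effect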
#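 Trophozoites 100 cells/well + cpd; 48 hrs, 37 deg C, anaerobic. ATPLite 1-Step added, 15-30 min RT, luminescence read (ATP-based viability).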
# Chronic BCR inh – blocks chronic active B-cell receptor signaling | actives 0.05% (n = 340,000) | ABC-DLBCL IkBa-CBG/CBR reporter, luminescence ratio, 4 h | AID 493014 | Potency, µM (highest dose often 46.1 µM), inactives show at the top dose activity change, negative = inhibition, actives largely listed as inhibitors; active means well fitted inhibition curve with a large enough effect in the signal ratio, with a control signal flat, not every such curve was filed as active; inconclusive means small, poorly fitted or top-dose-only effect, or effect the other way, or a change in a side signal; the % refers to the signal ratio;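 further: potency means the concentration at half of the fitted maximal effect; plate controls were basal doxycycline-induced cells for no effect and cells given 10 µM MG132 for full effect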
#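 Compounds up to 46 uM were incubated four hours with TMD8 cells whose green CBG68 luciferase is fused to IkappaBalpha; red CBR luminescence normalised the signal, and concentration-effect curves were fitted to fusion, red and ratio data.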
# Gal4-VP16 FLuc – inhibits Gal4-VP16 luciferase reporter, ROR gamma counter-screen; actives 3.5% (n = 310,000); Drosophila S2 Gal4-VP16 UAS-luciferase, luminescence, 20 h; Potency, µM (series often up to 53.6 µM), inactives show at the highest dose activity, negative = inhibition, hits mostly inhibitors;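 further: Gal4-VP16 expression switched on by copper sulfate through the metallothionein promoter; potency means the concentration at half of the fitted maximal effect; on the % scale 0 is the no-effect control and ±100 the full control effect; nearly all actives have a fitted effect of over 50% in size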
# MCF10A rereplic – inducers of DNA re-replication in MCF 10A breast cells; Potency, µM (titrated, usually from 46.1 µM), inactives show at the top dose activity, positive = re-replication, usual class: activators; MCF 10A DNA re-replication, Hoechst nuclear intensity, 48 h; actives 2.9% (n = 350,000); further: potency means the concentration at half of the fitted maximal effect; % of control where 0% means no effect; nearly all actives have a fitted effect of over 50% in size
# RORgamma inh – inhibitors of mouse ROR gamma transcriptional activity; Potency, µM (doses to about 53.6 µM), without a hit: at the highest dose activity change, negative = inhibition, usual class: inhibitors; AID 2551; Drosophila S2 Gal4-RORgamma UAS-luciferase reporter, 20 h; P51450; actives 5.4% (n = 310,000); further: potency means the concentration at half of the fitted maximal effect; on the % scale 0 is the no-effect control and ±100 the full control effect; nearly all actives have a fitted effect of over 60% in size
# Target sequence (P51450 whole entry, looked up, the tested form may be a part): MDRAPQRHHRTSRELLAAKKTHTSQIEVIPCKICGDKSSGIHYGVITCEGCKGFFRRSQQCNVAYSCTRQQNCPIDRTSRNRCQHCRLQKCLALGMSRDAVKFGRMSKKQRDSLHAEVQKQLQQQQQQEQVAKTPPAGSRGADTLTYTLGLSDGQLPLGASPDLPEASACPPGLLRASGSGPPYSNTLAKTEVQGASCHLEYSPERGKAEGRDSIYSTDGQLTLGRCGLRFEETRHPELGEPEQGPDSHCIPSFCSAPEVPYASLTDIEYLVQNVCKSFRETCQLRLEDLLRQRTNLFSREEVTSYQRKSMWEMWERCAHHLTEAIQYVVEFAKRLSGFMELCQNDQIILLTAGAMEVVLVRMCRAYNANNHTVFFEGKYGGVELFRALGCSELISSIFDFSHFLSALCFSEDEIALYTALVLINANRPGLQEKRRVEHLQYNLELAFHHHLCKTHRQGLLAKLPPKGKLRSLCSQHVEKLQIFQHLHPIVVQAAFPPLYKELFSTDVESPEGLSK
#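 Using a luciferase readout, inhibitors were identified by reduced reporter activity in Drosophila cells coexpressing a copper-inducible Gal4–ROR gamma fusion and UAS-driven Photinus luciferase, incubated 20 hr after 700 uM copper sulfate.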
# Active calls of the source: *; ? = inconclusive; . = not tested or not shown; [ ] = another dose, or the depositor's remark. Unless noted, the call rests on the fitted dose curve; in most records, active means well fitted curve in the direction sought with a large enough effect; inconclusive means small, poorly fitted or top-dose-only effect, or another doubt; inactive means no such curve, though single readings can be large; an effect the other way counts as inactive or inconclusive.
SMILES,SW480 rerep,Giardia killer,Chronic BCR inh,Gal4-VP16 FLuc,MCF10A rereplic,RORgamma inh
Cc1nn(Cc2ccccc2Cl)c(C)c1C(=O)N(C)CC(=O)Nc1cccc(F)c1,-6%,-11,0%,.,-7%,.
O=C(CN1C(=O)c2ccccc2S1(=O)=O)c1cccc(Br)c1,-4%,?,3%,-17%,1%,?
CN(C(=O)COc1ccccc1C(=O)NCCOc1ccccc1)c1ccccc1,1%,-16,?,7.9µM*,18µM*,?
COc1ccc(C(=O)Nc2ccc(/C(C)=N/NC(=O)c3ccncc3)cc2)cc1,.,.,5%,-3%,.,24%
Cn1c2ccsc2c2ncn(Cc3ccc(F)cc3)c(=O)c21,0.26µM*,-23,?,.,?,.
CCOc1ccc(Cl)cc1S(=O)(=O)NCc1ccccn1,7%,-19,-17%,?,3%,?
COc1cc(CNCc2ccccn2)ccc1OCc1ccc(Cl)cc1Cl,?,0,1%,-23%,20%,11µM*
CCOC(=O)c1nnn(-c2nonc2N)c1-c1ccc(Br)cc1,-3%,0,0%,-14%,0.65µM*,-9%
CC(=O)Nc1ccc(S(=O)(=O)N2C(=O)c3cccc4cccc2c34)cc1,.,.,1%,0%,.,11%
CCCCC(=O)Nc1ccc(NC(=S)NC(=O)c2cccs2)cc1OC,11%,8,-18%,?,2%,10µM*
O=C(/C=C/C=C/c1ccccc1)c1ccco1,?,6,?,4%,?,26%
Clc1ccccc1OCCn1cnc2ccccc21,-5%,5,?,6%,-9%,8%
Cc1occc1C(=O)N/N=C/C=C/c1ccc(N(C)C)cc1,0.012µM*,5,?,3.2µM*,?,2.8µM*
CC(=O)Nc1ccc(S(=O)(=O)NCCC(=O)OCc2csc(CC(=O)Nc3ccccc3C)n2)cc1,-567%,0,?,.,14%,.
Cc1ccc(C(=O)Nc2nc3ccccc3c(=O)s2)cc1,-4%,19,?,?,0%,14µM*
COC(=O)C1=C(O)/C(=C\c2ccc(OCC(=O)Nc3ccc(OC)cc3)cc2)N=C1C,15µM*,-1,1%,-3%,?,-17%
COc1ccc(/C=C2\SC(=S)N(CCC(=O)N3CCOCC3)C2=O)cc1,-2%,10,?,-11%,10%,-22%
O=C(N/N=C/c1cccs1)c1cc(-c2ccncc2)nc2ccccc12,?,3,?,7.1µM*,?,5µM*
CCOc1cccc(=O)c2c(C)n(Cc3ccco3)c(C)c12,-6%,-17,5%,3.5µM*,-1%,0%
CCOc1ccc(OCCC(=O)N(CCCOC)c2c(N)n(Cc3ccccc3)c(=O)[nH]c2=O)cc1,25%,-23,-5%,.,-18%,.
CCOc1ccccc1NC(=S)N1CCN(c2ccc(O)cc2)CC1,-3%,-10,0%,17%,14%,-15%
Cc1cccc(N(CC(=O)NC2CCCCC2)C(=O)c2ccc(C)s2)c1,7.3µM*,20,2%,0%,?,37%
Cc1cc(/C=C2\SC(N)=NC2=O)c(C)n1-c1ccccc1,2%,-13,-16%,-22%,3%,-10%
COc1cc(-c2n[nH]c(=S)n2C(C)c2ccccc2)cc(OC)c1OC (centres undefined),-26%,?,7%,13µM*,?,?
CCCCCCCCCCn1cc(C(C)=O)c(=O)[nH]c1=O,-6%,-5,-11%,-6%,8%,0%
SMILES,SW480 rerep,Giardia killer,Chronic BCR inh,Gal4-VP16 FLuc,MCF10A rereplic,RORgamma inh
Cc1ccc(NC(C)c2cc(Cl)ccc2O)cc1 (centres undefined),4%,-15,14%,13µM*,?,?
C#CCOn1c(-n2nc(C)cc2C)nc2ccccc2c1=O,5%,14,1%,?,8%,11µM*
CCOC(=O)c1sc(N2N=C(C)/C(=C\c3ccc(OCC(=O)OC)cc3)C2=O)nc1C,-6%,-16,-4%,?,?,8.9µM*
N#CC1=C(N)NC(SCc2ccccc2)=C(C#N)C12CCCCC2,?,-1,?,-29%,8.2µM*,25%
Cc1cc(C)c(-c2csc(NC(=O)c3n[nH]c(=O)c4ccccc34)n2)c(C)c1,2%,33,4%,?,?,?
CC(Sc1ncn[nH]1)C(=O)c1c(N)n(C)c(=O)n(C)c1=O (centres undefined),-1%,1,9%,.,-1%,.
CCOc1ccc(-n2c(-c3ccccc3)c[nH]c2=S)cc1,-10%,-9,13%,5.6µM*,-25%,2µM*
CC(=O)NCCC(=O)N(Cc1ccccc1)c1nc2c(C)cccc2s1,4%,0,?,-11%,2%,-13%
CSc1cccc(NC(=O)C(=O)NCc2ccccc2)c1,-8%,3,?,-2%,-1%,-11%
Cc1ccc2[nH]c(=O)c(C3C(C#N)=C(N)Oc4c3ccc3cccnc43)cc2c1 (centres undefined),?,16,?,-1%,?,-6%
COCCn1c(=O)cnc2cnc(OCc3ccccc3)nc21,.,.,.,-10%,.,0%
CSCCCNC(=S)N1CCN(S(=O)(=O)c2cccc(C(F)(F)F)c2)CC1,?,26,5%,3%,-1%,17%
Cc1cccc(C)c1NC(=O)CNC(=O)CCC(=O)N1CCOCC1,19%,7,0%,.,5%,.
COc1ccc(C(=O)CC(=O)C(=O)Nc2ccc(C)c(C)c2)cc1,-7%,-15,-2%,?,3%,13µM*
Cc1ccc(Nc2cc(C)nn2-c2nc(C)cc(=O)[nH]2)cc1,?,-19,?,0.63µM*,?,0.18µM*
O=C(Nc1ncccn1)c1cc([N+](=O)[O-])cc([N+](=O)[O-])c1,-7%,-26,-3%,-7%,?,-18%
Nc1nc(Cl)cc(N2CCC(c3cc(-c4ccc(Cl)cc4)n[nH]3)CC2)n1,16µM*,0,?,?,26µM*,?
COc1cccc(CN(CC(=O)NCc2ccccc2)S(=O)(=O)CCl)c1,18%,-7,-5%,.,-10%,.
COc1cccc(-c2c(C(=O)N/N=C/c3cccnc3)nnn2-c2nonc2N)c1,-2%,-7,3%,3%,4%,17%
Cc1cc(C)nc(/N=C2\NC(=O)CC(C(=O)O)N2c2ccc(Cl)cc2)n1 (centres undefined),3%,2,?,0%,0%,-23%
